For 21 compounds, Potency results are on record in PubChem BioAssay (NCATS).

Records with an inconclusive call do not appear. A call without a number means that no potency is given here. Calls of active or inactive are those of the source. The call rests on the fitted dose curve; in most records, active means well fitted inhibition curve with a large enough effect; inconclusive means small, poorly fitted or top-dose-only effect; inactive means no such curve, though single readings can be large or run the other way. Numbered stars: 1 amine (or outer) side, 2 acyl side, 3 side chain; on linkers, the order of the positions; unused ones are H or OH. Bridge positions count the residues as written; N and C are the ends. Square brackets hold non-standard residues; d marks the D form. Peptide text beside a SMILES is read from it. * marks the point of attachment. ξ: configuration not given here. ΔAla(Z-3-ureido) = NC(=O)N/C=C(\N)C(=O)O; ξDab(CH2SO3H) = NC(CCNCS(=O)(=O)O)C(=O)O; X2 = NC1=NC(O)CC(C(N[*:1])C(=O)[*:2])N1; Heptanoyl(6-Me) = CC(C)CCCCC(=O)*; ξβ3hOrn = NCCCC(N)CC(=O)*; Orn = NCCC[CH](N)C(=O)O; Dab = NCC[CH](N)C(=O)O; Dap = NC[CH](N)C(=O)O
Potency means the concentration at half of the fitted maximal effect.

The nature of the experiment: S16 Schwann cell PMP22 intronic element firefly luciferase assay (AID 624032). Further: nearly all actives have a fitted effect of over 30% in size. As to conditions: S16 rat Schwann cells, PMP22 element FLuc, 24 h; series mostly up to 57.5 µM. The text has this: Charcot-Marie-Tooth-Association [CMTA]
National Center for Advancing Translational Sciences [NCATS]
Charcot-Marie-Tooth (CMT) disease was first characterized by Jean-Martin Charcot and Pierre Marie in France and, independently, by Howard Henry Tooth in England in 1886. CMT is one of the most common inherited neurological diseases, affecting approximately 1 in 2,500 Americans. […] The most prevalent type of CMT is known as CMT1A and caused by a duplication of the PMP22 gene which leads to over-expression of this protein. PMP22 is a glycosylated intrinsic membrane protein accounting for 2-5% of the myelin protein content, and its over-expression results in demyelination and subsequently axonal loss.
A pair of cellular transcription-based assays was developed in the S16 rat Schwann cell lines (Hai, M., et al., 2002) stably transfected with orthogonal reporters - firefly luciferase (Fluc) and beta-lactamase (beta-Lac) - whose expression is driven by an intronic regulatory element of the PMP22 gene (Jones, E.A., et al., 2011) to recapitulate endogenous expression of PMP22. The current assay employs Fluc to report on PMP22 expression. A comprehensive library of approved drugs, the NCGC Pharmaceutical Collection (Huang, R., et al., 2011), was screened in the cross-validating platform of the orthogonal reporter assays to identify drug modulators inhibitory towards PMP22 expression.
A set of counter-screens was devised to address non-specific activity of the library. An ATP-dependent CellTiter-Glo assay (developed by Promega Corp) was utilized to control cell viability. In addition, biochemical Fluc enzyme assay was performed to assess direct inhibition of the Fluc enzymatic activity.
Hai, M., Muja, N., DeVries, G.H., Quarles, R.H. and Patel, P.I. Comparative analysis of Schwann cell lines as model systems for myelin gene transcription studies. J Neurosci Res, 2002. 69(4): pp 497-508
Huang, R., Southall, N., Wang, Y., Yasgar A., Shinn P., Jadhav, A. , Nguyen, D.-T. and Austin, C.P., The NCGC pharmaceutical collection: a comprehensive resource of clinically approved drugs enabling repurposing and chemical genomics. Sci Transl Med, 2011. 3(80): p. 80ps16.
S16 Schwann cell PMP22 intronic element firefly luciferase assay
The FLuc-expressing S16 cells were seeded in white solid 1536-well plates at between 500-750 cells/4uL in DMEM medium containing 10% FBS, w/o phenol red. After overnight incubation at 37 degree Celsius/5% C02, 23 nL of compounds or DMSO were delivered to each well using a pin tool, followed by 24h-incubation at 37 degree Celsius/5% C02. Then 4 uL ONE-Glo luminescent substrate mix (Promega) was added to each well. Luminescence was measured on a ViewLux plate reader (Perkin Elmer). The % activity was determined by normalizing to the average readings of PTC124 (a positive control) - treated cells relative to DMSO-treated cells (0% Activity). The concentration-effect curves were then classified based on curve quality (r2), response magnitude and degree of measured activity.
For the compound `O=C(O)c1ccccc1-c1c2cc(Br)c(=O)c(Br)c-2oc2c(Br)c(O)c(Br)cc12`, the Potency entry was “inactive”.
Turning to `CCC(Oc1ccccc1)C(=O)NC1C(=O)N2C1SC(C)(C)C2C(=O)O` (stereo unspecified), the Potency result is “inactive”.
For `CCOC(=O)C(CS)NCCN[C@@H](CS)C(=O)OCC` (stereo partly specified) the value was 10.2 µM (active); for `CC(C)C(NC(=O)C(CC(=O)O)NC(=O)C(CCCCN)NC(=O)C(N)CCCN=C(N)N)C(=O)NC(Cc1ccc(O)cc1)C(=O)O` (stereo unspecified) (H-RKDVY-OH; configuration not given here), “inactive”; for `O=C1/C(=C\c2cccs2)CCC/C1=C/c1cccs1`, “inactive”.
For `CC(=O)OCC1=C(C(=O)O)N2C(=O)C(NC(=O)Cc3ccccc3)C2SC1` (stereo unspecified) the value was “inactive”; for `CCC(C)C1NC(=O)C(CCNCS(=O)(=O)O)NC(=O)C(NC(=O)C(CCNCS(=O)(=O)O)NC(=O)C(NC(=O)C(CCNCS(=O)(=O)O)NC(=O)CCCCC(C)C)C(C)O)CCNC(=O)C(C(C)O)NC(=O)C(CCNCS(=O)(=O)O)NC(=O)C(CCNCS(=O)(=O)O)NC(=O)C(C(C)CC)NC1=O` (stereo unspecified) ({Heptanoyl(6-Me)}-[ξDab(CH2SO3H)]T[ξDab(CH2SO3H)][Dab][ξDab(CH2SO3H)]II[ξDab(CH2SO3H)][ξDab(CH2SO3H)]T; lactam 4-C; configuration not given here), “inactive”; for `CCC1NC(=O)C(NC(=O)c2ncccc2O)C(C)OC(=O)C(c2ccccc2)NC(=O)C2CC(=O)CCN2C(=O)C(Cc2ccccc2)N(C)C(=O)C2CCCN2C1=O` (stereo unspecified), “inactive”.
`NCCCC(N)CC(=O)NC1CNC(=O)C(C2CC(O)N=C(N)N2)NC(=O)/C(=C/NC(N)=O)NC(=O)C(CO)NC(=O)C(CO)NC1=O` (stereo not drawn) (ξβ3hOrn-[Dap]SS[ΔAla(Z-3-ureido)][X2]; lactam 1-C; configuration not given here): the Potency entry is “inactive”.
For `COc1ccc(-c2nc3ccc(C4=C(C)CC(=O)NN4)cc3[nH]2)cc1` the value was “inactive”; for `CNCC(=O)NC(CCCN=C(N)N)C(=O)NC(C(=O)NC(Cc1ccc(O)cc1)C(=O)NC(C(=O)NC(Cc1cnc[nH]1)C(=O)N1CCCC1C(=O)NC(C)C(=O)O)C(C)C)C(C)C` (stereo unspecified), “inactive”; for `C=CC1=C(C(=O)O)N2C(=O)[C@@H](NC(=O)C(N=O)c3csc(N)n3)[C@H]2SC1` (stereo partly specified), “inactive”.
For `Cn1cc(O)nc1NC(=O)Nc1cccc(Cl)c1` the value was “inactive”; for `CC(C)C[C@H](NC(=O)[C@@H](Cc1c[nH]c2ccccc12)NC(=O)[C@@H](Cc1ccc(O)cc1)NC(=O)[C@@H](CO)NC(=O)[C@@H](Cc1c[nH]c2ccccc12)NC(=O)C(Cc1cnc[nH]1)NC(=O)C1CCC(=O)N1)C(=O)N[C@@H](CCCN=C(N)N)C(=O)N1CCC[C@@H]1C(=O)NCC(N)=O` (stereo partly specified), “inactive”.
For `CC1(C)C(/C=C/C=C/C=C/C=C2\N(CCCCS(=O)(=O)O)c3ccc4ccccc4c3C2(C)C)=[N+](CCCCS(=O)(=O)[O-])c2ccc3ccccc3c21` the value was “inactive”; for `NC(=O)CCC1NC(=O)C(Cc2ccccc2)NC(=O)C(Cc2ccc(O)cc2)NC(=O)CCSSCC(C(=O)N2CCCC2C(=O)NC(CCCN=C(N)N)C(=O)NCC(N)=O)NC(=O)C(CC(N)=O)NC1=O` (stereo unspecified), “inactive”.
On to `CC(C)CC1NC(=O)C(CCCN)NC(=O)C(C(C)C)NC(=O)C2CCCN2C(=O)C(Cc2ccccc2)NC(=O)C(CC(C)C)NC(=O)C(CCCN)NC(=O)C(C(C)C)NC(=O)C2CCCN2C(=O)C(Cc2ccccc2)NC1=O` (stereo unspecified) (cyclo(FPV[Orn]LFPV[Orn]L); configuration not given here), for which the Potency was 0.642 µM (active).
The result for `CCC(C)C1NC(=O)C(Cc2ccc(O)cc2)NC(=O)C(N)CSSCC(C(=O)N2CCCC2C(=O)NC(CC(C)C)C(=O)NCC(N)=O)NC(=O)C(CC(N)=O)NC(=O)C(CCC(N)=O)NC1=O` (stereo unspecified) reads “inactive”; that for `CC(N)C(=O)NCC(=O)NC1CSSCC(C(=O)O)NC(=O)C(CO)NC(=O)C(C(C)O)NC(=O)C(Cc2ccccc2)NC(=O)C(C(C)O)NC(=O)C(CCCCN)NC(=O)C(Cc2c[nH]c3ccccc23)NC(=O)C(Cc2ccccc2)NC(=O)C(Cc2ccccc2)NC(=O)C(CC(N)=O)NC(=O)C(CCCCN)NC1=O` (stereo unspecified), “inactive”; that for `CC(=O)OCC(=O)[C@@]1(O)CCC2C3CCC4=CC(=O)CC[C@]4(C)C3=CC[C@@]21C` (stereo partly specified), “inactive”.
For `CC(C)CC(NC(=O)C(COC(C)(C)C)NC(=O)C(Cc1ccc(O)cc1)NC(=O)C(CO)NC(=O)C(Cc1c[nH]c2ccccc12)NC(=O)C(Cc1cnc[nH]1)NC(=O)C1CCC(=O)N1)C(=O)NC(CCCN=C(N)N)C(=O)N1CCCC1C(=O)NNC(N)=O` (stereo unspecified) the value was “inactive”.
